CHX counter – affects cycloheximide protein synthesis inhibition readout, counter-screen; cell reporter, cycloheximide protein synthesis inhibition counterscreen; max response, %; 12% of 300,000 active; in the data active means max response mostly above about 13%, no sharp cut-off; inactive means mostly below about 14%; further: read at 38.3 µM for the half of the compounds with a filed dose; 0% is about no effect
AMA1-RON2 inh – disrupts binding of P. falciparum AMA1 to RON2 | AlphaScreen AMA1-biotinylated RON2 peptide binding | Potency, µM (titrated, usually from 58.2 µM), inactives show at the highest dose activity change, negative = inhibition, most hits filed as inhibitors | 0.2% of 360,000 active;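 further: potency means the concentration at half of the fitted maximal effect; 0% = vehicle wells and -100% = peptide control; nearly all actives have a fitted effect of over 45% in size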
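AMA1 (3D7) with his tag at 25 nM final met compounds first, then biotinylated RON2 peptide at 25 nM; detection used donor plus acceptor beads, 10 µg/mL apiece, read by AlphaScreen after 30 min at room temperature.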
Shiga inhibitor – Shiga toxin inhibition; Vero cells, Shiga toxin protein synthesis inhibition reporter; inhibition, % at 38.7 µM; 9.2% of 290,000 active; AID 2315; in the data active means inhibition mostly above about 28%, no sharp cut-off; inactive means mostly below about 43%; further: 0% is about no effect
Pf growth 48h – inhibits P. falciparum growth in the first generation, 48 h | P. falciparum luciferase growth in erythrocytes, 48 h | Potency, µM (top dose mostly 28.7 µM), inactives show at the top dose activity change, negative = inhibition, hits mostly inhibitors | 5.9% of 310,000 active; further: potency means the concentration at half of the fitted maximal effect; on the % scale 0 is the no-effect control and ±100 the full control effect
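A one-generation exposure of luciferase-tagged malaria parasites in RPMI 1640/Albumax erythrocyte culture, 37 C and 5% CO2. Inhibition is inferred from decreased luminescence after adding detection reagent.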
Pf growth 96h – inhibits malaria parasite growth, 96 h. Potency, µM (series often up to 28.7 µM), inactives show top-dose activity change, negative = inhibition, most hits filed as inhibitors. P. falciparum luciferase reporter growth, 96 h. AID 504834. 6.9% of 320,000 active; further: potency means the concentration at half of the fitted maximal effect; on the % scale 0 is the no-effect control and ±100 the full control effect
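Erythrocytes infected with luciferase-expressing P. falciparum were dispensed at 2% hematocrit and 0.05% parasitemia (final), then incubated with compounds 96 hours at 37 C in 5% CO2. Luminescence after detection reagent addition reported growth.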
SARS PLpro yeast – inhibitors of SARS-CoV papain-like protease in yeast; S. cerevisiae expressing SARS-CoV PLpro, growth rescue; 0.19% of 330,000 active; Potency, µM (top dose mostly 32.9 µM), for inactives: at the top dose activity, positive = growth rescue, actives largely listed as activators; calls by dose curve; further: potency means the concentration at half of the fitted maximal effect; 0% is about no effect; nearly all actives have a fitted effect of over 55% in size
Starred values were filed as active, the others as inactive. In the library only some 19% were active in any assay of this set; here they are far more common. Unless noted, the call rests on the fitted dose curve; in most records, active means well fitted curve in the direction sought with a large enough effect; inconclusive means small, poorly fitted or top-dose-only effect, or another doubt; inactive means no such curve, though single readings can be large; an effect the other way counts as inactive or inconclusive.

Results for CCCN1CCN(C(=O)c2ccc3[nH]c(C)c(C)c3c2)CC1 ?
AMA1-RON2 inh: -5%

How did O=S(=O)(NC1CCN(S(=O)(=O)c2c(F)cccc2F)CC1)c1ccc2c(c1)OCCO2 do in these assays?
CHX counter: 7; Shiga inhibitor: -13; SARS PLpro yeast: -1%

What do the screens show for `COc1ccc(N=C2S/C(=C\c3cccs3)C(=O)N2CC(C)C)cc1`?
CHX counter: -4; AMA1-RON2 inh: -8%; Shiga inhibitor: -18; Pf growth 48h: inconclusive; Pf growth 96h: 3.7µM*; SARS PLpro yeast: -4%

What do the screens show for `COc1ccc(/C(N)=N/OC(=O)c2cccc([N+](=O)[O-])c2)cc1OC`?
CHX counter: 1; AMA1-RON2 inh: 0%; Shiga inhibitor: -19; Pf growth 48h: 9%; SARS PLpro yeast: 0%

What do the screens show for `CCN(CC)c1ccc2cc(-c3nc4ccccc4n3C)c(=O)oc2c1`?
CHX counter: 37*; AMA1-RON2 inh: 37%; Shiga inhibitor: 80*; Pf growth 96h: 43%; SARS PLpro yeast: 8%

Results for O=[N+]([O-])c1ccccc1/C=N\N1CCN(c2ccccc2)CC1 ?
CHX counter: 36*; AMA1-RON2 inh: 22µM*; Shiga inhibitor: 61*; Pf growth 48h: 37%; Pf growth 96h: 21%; SARS PLpro yeast: -2%

How did Cc1ccc(NS(=O)(=O)c2c(C)nc3sccn3c2=O)cc1C do in these assays?
CHX counter: -2; AMA1-RON2 inh: -4%; Shiga inhibitor: -2; Pf growth 48h: 10%; Pf growth 96h: inconclusive; SARS PLpro yeast: 3%

Results for CCOC(=O)c1c(C)n(C)c2cc(Br)c(O)c(O)c12 ?
CHX counter: 8; AMA1-RON2 inh: 1%; Shiga inhibitor: 26; Pf growth 48h: -15%; Pf growth 96h: inconclusive; SARS PLpro yeast: 0%

What do the screens show for `Cc1ccc(/C=C/C(=O)Nc2ccc(O)c3c(=O)cc(-c4ccccc4Cl)oc23)cc1`?
CHX counter: 7; AMA1-RON2 inh: 9%; Shiga inhibitor: 4; Pf growth 48h: inconclusive; Pf growth 96h: 10µM*; SARS PLpro yeast: 1%

How did C/C(Cl)=C/Cc1c(C)[nH]c2ccc(C)cc2c1=O do in these assays?
CHX counter: 27*; AMA1-RON2 inh: inconclusive; Shiga inhibitor: 41; Pf growth 48h: 0.37µM*; Pf growth 96h: 12%; SARS PLpro yeast: -21%

Results for CCOC(=O)c1cc(-c2ccc(F)cc2)n(CC(=O)Nc2nccs2)c1C ?
AMA1-RON2 inh: 80%

Results for Cc1nc(-c2cccc(S(=O)(=O)N3CC(C)OC(C)C3)c2)cs1 (configuration not stated) ?
CHX counter: -1; AMA1-RON2 inh: -9%; Shiga inhibitor: 11; Pf growth 48h: -9%; Pf growth 96h: inconclusive; SARS PLpro yeast: -7%

Results for CC(Oc1ccc(-c2ccccc2)c(F)c1)c1ccn(S(=O)(=O)c2ccc(F)cc2)n1 (configuration not stated) ?
CHX counter: 13; AMA1-RON2 inh: 3%; Shiga inhibitor: 23; Pf growth 48h: inconclusive; Pf growth 96h: inconclusive; SARS PLpro yeast: 13%

How did CCCNc1ncnc2c1cnn2C1CCCCO1 (configuration not stated) do in these assays?
AMA1-RON2 inh: -10%

How did COc1ccc(CN2C(=O)CSCC2(C)C(=O)NCc2ccccc2)cc1OC (configuration not stated) do in these assays?
AMA1-RON2 inh: 2%

How did COc1ccccc1N(C)S(=O)(=O)c1ccc(C(=O)NCC(c2ccco2)N2CCCCC2)cc1 (configuration not stated) do in these assays?
AMA1-RON2 inh: -9%

Results for Oc1ccc(-c2nnc(SCC3CCCCC3)o2)cc1 ?
CHX counter: 22*; AMA1-RON2 inh: 32%; Shiga inhibitor: 82*; Pf growth 48h: 103%; Pf growth 96h: inconclusive; SARS PLpro yeast: -12%

How did CCC(=O)Nc1cccc(C(=O)/C=C/c2cccs2)c1 do in these assays?
CHX counter: 37*; AMA1-RON2 inh: 9%; Shiga inhibitor: 85*; Pf growth 48h: inconclusive; Pf growth 96h: inconclusive; SARS PLpro yeast: -5%

What do the screens show for `CCOC(=O)C1=CCN(S(=O)(=O)c2ccccc2F)C1c1ccc(Cl)c(Cl)c1` (configuration not stated)?
AMA1-RON2 inh: 2%

What do the screens show for `Cc1ccc2nc(NC(=O)C3CCN(S(=O)(=O)c4cc([N+](=O)[O-])ccc4Cl)CC3)sc2c1`?
CHX counter: 13*; AMA1-RON2 inh: -9%; Shiga inhibitor: active; Pf growth 48h: -1%; Pf growth 96h: inconclusive; SARS PLpro yeast: 5%

What do the screens show for `COc1ccc(-c2[nH]ncc2CNCCn2cccn2)c(F)c1`?
CHX counter: -2; AMA1-RON2 inh: 60%; Shiga inhibitor: 32; Pf growth 48h: 47%; Pf growth 96h: 13µM*; SARS PLpro yeast: 1%

What do the screens show for `CCOC(=O)COc1ccc(S(=O)(=O)NCCC2=CCCCC2)cc1`?
CHX counter: -2; AMA1-RON2 inh: 8%; Shiga inhibitor: 18; Pf growth 48h: 3%; SARS PLpro yeast: -9%

How did CC1=CCC2COC(c3ccc[n+](Cc4ccccc4)c3)C1C2 (configuration not stated) do in these assays?
CHX counter: -3; AMA1-RON2 inh: 9%; Shiga inhibitor: -8; Pf growth 48h: 1.5µM*; Pf growth 96h: -24%; SARS PLpro yeast: -7%

How did Cc1cnc(NC(=O)/C=C/c2ccc(Br)o2)s1 do in these assays?
CHX counter: 16*; AMA1-RON2 inh: 3%; Shiga inhibitor: 81*; Pf growth 48h: 111%; Pf growth 96h: 35%; SARS PLpro yeast: 0%

Results for CN(C)/C=C1\SC(=S)N(c2ccc(Br)cc2)C1=O ?
CHX counter: 34*; AMA1-RON2 inh: -11%; Shiga inhibitor: 46*; Pf growth 48h: 2.3µM*; Pf growth 96h: 75%; SARS PLpro yeast: -4%

What do the screens show for `O=C(NNC(=O)C12CC3CC(CC(C3)C1)C2)c1ccccn1`?
CHX counter: -3; AMA1-RON2 inh: 77%; Shiga inhibitor: 15; Pf growth 48h: 4.1µM*; Pf growth 96h: 4.1µM*; SARS PLpro yeast: 3%

How did O=C(/C=C/c1ccccc1)c1ccc2c(c1)OCO2 do in these assays?
CHX counter: 37*; AMA1-RON2 inh: 21%; Shiga inhibitor: 59*; Pf growth 48h: 58%; Pf growth 96h: 20%; SARS PLpro yeast: -2%

From PubChem
